PfGluPho inh: PfG6PD (Plasmodium falciparum) enzyme inhibition. PfGluPho enzyme, NADPH resazurin-diaphorase fluorescence. inhibition, % at 20 µM. 350,000 compounds, 0.78% hits;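 active = inhibition reaching at least a set limit at 20 µM in the primary screen, cut at about 59% in these data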;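 also: 0% = DMSO wells with substrate and 100% = DMSO wells lacking glucose-6-phosphate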
H9c2 TAG inh: reduces triacylglycerol accumulation in H9c2 cells; Nile Red lipid (TAG) fluorescence; cells loaded with 200 µM oleic acid; inhibition, % at 12.5 µM; 230,000 compounds, 0.66% hits;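 active = pattern-corrected inhibition of lipid staining of at least 50% with the nuclear-stain viability signal not falling by more than 50%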;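 also: 0% = DMSO wells and 100% = triacsin C control wells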
NadD block: inhibitors of Staphylococcus aureus NadD; purified NadD enzyme, colorimetric absorbance read-out; inhibition, % at 20 µM; 360,000 compounds, 0.78% hits; in the data active = inhibition above about 26%
APOBEC3G inh: APOBEC3G (human) deaminase inhibition; inhibition, % at 20 µM; 330,000 compounds, 0.28% hits; recombinant A3G, ssDNA deamination FAM/TAMRA fluorescence; Q9HC16;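 active = inhibition of at least 40% at 20 µM, with no more than 30% in the related APOBEC3A deaminase screen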;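 also: plate controls were DMSO wells with A3G for no effect and wells lacking A3G enzyme for full effect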
Target sequence (Q9HC16 whole entry, looked up): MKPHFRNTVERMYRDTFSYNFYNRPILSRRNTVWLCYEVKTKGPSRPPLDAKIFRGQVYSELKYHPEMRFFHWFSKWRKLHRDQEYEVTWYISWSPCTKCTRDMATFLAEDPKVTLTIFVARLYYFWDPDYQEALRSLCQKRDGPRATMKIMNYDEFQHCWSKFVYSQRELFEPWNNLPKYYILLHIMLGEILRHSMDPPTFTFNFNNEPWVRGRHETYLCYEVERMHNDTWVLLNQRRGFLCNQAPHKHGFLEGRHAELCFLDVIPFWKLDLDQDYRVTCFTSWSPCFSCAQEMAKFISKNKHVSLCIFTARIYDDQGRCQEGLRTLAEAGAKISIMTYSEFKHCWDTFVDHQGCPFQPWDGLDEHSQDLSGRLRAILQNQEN
Cardio protect: modulators protecting cardiomyocytes from myocardial damage | 360,000 compounds, 0.63% hits | AID 588492 | protection from H2O2 cell death, % at 20 µM | H9c2 cardiomyocytes, H2O2 injury protection, ATPLite, 2 h;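 active = compounds giving at least 50% protection of heart cells from peroxide-induced death in the single-dose screen, raw or plate-pattern-corrected value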;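 also: 0% = DMSO wells with peroxide and 100% = DMSO wells without peroxide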
APOBEC3A inh: blocks human APOBEC3A ssDNA deamination; P31941; recombinant A3A, FAM/TAMRA ssDNA deamination fluorescence; inhibition, % at 20 µM; 330,000 compounds, 0.41% hits; AID 493011;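 active = at least 40% inhibition at 20 µM here, with at most 30% in a related deaminase screen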;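 also: plate controls were A3A with DMSO for no effect and wells lacking A3A enzyme for full effect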
Target sequence (P31941 whole entry, looked up): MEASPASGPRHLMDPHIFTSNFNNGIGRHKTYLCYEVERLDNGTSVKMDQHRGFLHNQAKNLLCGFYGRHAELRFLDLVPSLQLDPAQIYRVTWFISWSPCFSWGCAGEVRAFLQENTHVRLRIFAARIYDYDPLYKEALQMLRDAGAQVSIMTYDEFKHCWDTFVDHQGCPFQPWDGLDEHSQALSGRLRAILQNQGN
H9c2 TAG conf: confirmation of triacylglycerol accumulation inhibitors; shares compounds with H9c2 TAG inh; H9c2 lipid accumulation, Nile Red fluorescence; cells loaded with 200 µM oleic acid; inhibition, % at 12.5 µM; 990 compounds, 71% hits; AID 651629;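 active = mean inhibition across replicates of 40% or more; inactive = mean inhibition below 40%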;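 also: plate controls were DMSO only wells for no effect and Triacsin C treated wells for full effect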
* = called active by the depositor; . = not tested or not shown; ! = a repeat was not active. Sampled rows, rich in hits. Any-hit rate of the full collection: about 2.9%.

SMILES | PfGluPho inh | H9c2 TAG inh | NadD block | APOBEC3G inh | Cardio protect | APOBEC3A inh | H9c2 TAG conf
CCOc1ccccc1-c1nc(-c2ccc(NC(=O)Cc3ccccc3OC)cc2)no1 | -7 | 71* | -9 | -3 | -4 | -3 | 46*
CSc1nc(NCCN(C)C)c2sc3nc(-c4ccco4)c4c(c3c2n1)CCC4 | 18 | 51* | -4 | . | 3 | . | 37
Cc1csc(N2CCCC2c2nc3cc(Cl)c(N4CCCCC4)cc3n2CCOCCO)n1 (stereo unspecified) | 18 | 16 | 2 | -6 | 4 | -6 | .
Cc1ccc(C2Oc3ccccc3C3=C2C(c2cccs2)n2ncnc2N3)cc1 (stereo unspecified) | 18 | 16 | 22 | -1 | -3 | 4 | .
O=c1cc(-c2ccccc2)[nH]c2ccc(F)cc12 | 4 | 65* | 0 | . | 21 | . | 52*
COC(=O)Nc1nc2ccc(SC(C)C)cc2[nH]1 | -6 | 52* | 4 | 7 | 0 | 3 | 61*
Cc1cc(Oc2ccc(C#N)cc2)nc(NCc2ccccc2)n1 | 17 | -72 | -3 | -6 | -13 | -2 | .
O=C(CSc1nccc(-c2cccs2)n1)Nc1cccc(Cl)c1Cl | 8 | -9 | 1 | -11 | 2 | -3 | .
COc1ccc(/C=N/n2c(-c3ccccc3)n[nH]c2=S)cc1 | 32 | . | 11 | 27 | 2 | -4 | .
Cn1c(=O)c2c(ncn2Cc2ccc(Cl)cc2)n(C)c1=O | 9 | 1 | 2 | -5 | 1 | 2 | .
COc1ccc2cc(CN(C)C(=O)CN3C(=O)NC4(CCCC4)C3=O)ccc2c1 | 24 | 6 | 7 | . | -1 | . | .
COc1ccc2cc(Br)ccc2c1CC(=O)NC1CC(C)(C)NC(C)(C)C1 | -3 | 64* | -7 | -4 | 9 | -2 | 12
CCCCCC(=O)Nc1nc(C)c(-c2csc(Nc3cc(OC)ccc3OC)n2)s1 | 24 | 59* | 14 | -8 | -9 | -3 | 75*
CC1(C(=O)NS(=O)(=O)c2ccccc2OC(F)(F)F)CCN1C(=O)Cc1ccccc1 (stereo unspecified) | . | 10 | -3 | . | -3 | . | .
Cc1cc(C(=O)COC(=O)c2ccc[nH]c2=O)c(C)n1-c1ccc(F)cc1 | -1 | . | 0 | -4 | -17 | -11 | .
CC(=O)Nc1ccc(SC[C@H](CC(C)C)N2CCN(CC(C)C)CCC2=O)cc1 | 2 | 67* | -2 | 4 | -6 | 2 | 1
CCc1nc(C)c(C(=O)N2CCCC(C(=O)Nc3cccc(-c4cccc(C)c4)c3)C2)o1 (stereo unspecified) | -10 | 50* | -9 | -10 | 3 | -8 | 47*
COc1ccc(-c2csc(NC(=O)CC(C)C)n2)cc1 | 19 | 65* | -4 | -3 | -1 | 0 | 32
CCc1ccc(N2C(=O)C3ON(c4ccccc4)C(c4ccco4)C3C2=O)cc1 (stereo unspecified) | 4 | -20 | -5 | -9 | 1 | -3 | .
O=C(NC(c1cccnc1)C(F)(F)F)c1cc(COc2ccc3c(c2)CCCC3)on1 (stereo unspecified) | 20 | . | 3 | -11 | -14 | -6 | .
CCOc1cc(/C=N\NC(=O)c2ccc(NC(=O)C(C)(C)C)cc2)ccc1OC(=O)c1cccc(C)c1 | -2 | 64* | 16 | -6 | 66* | 0 | 37
O=C(O)c1cc(S(=O)(=O)N2CCCCC2)ccc1N1CCOCC1 | -9 | -9 | 4 | -4 | 0 | -2 | .
CC(C)C[C@@H](CNCC(=O)[C@H](Cc1c[nH]c2ccccc12)NC(=O)c1[nH]cnc1C(=O)N[C@@H](C)CN)NC(=O)c1nc[nH]c1C(=O)N[C@@H](CC(=O)O)C(=O)O | 15 | 8 | 14 | . | -1 | . | .
CC(C)(C)N1C(=O)c2ccc(C(=O)Nc3ccc(O)cc3)cc2C1=O | 9 | . | 1 | -5 | -1 | -5 | .
CCCCCc1ccc(-c2cn(Cc3ccc(C(=O)c4ccccc4)cc3)nn2)cc1 | -7 | 61* | -12 | 1 | -20 | 6 | 51*
SMILES | PfGluPho inh | H9c2 TAG inh | NadD block | APOBEC3G inh | Cardio protect | APOBEC3A inh | H9c2 TAG conf
COC(=O)[C@]1(CC(C)C)N[C@H](c2ccc(-c3ccc(OC)cc3)cc2)[C@@H]2C(=O)N(C)C(=O)[C@@H]21 | 12 | 54* | -4 | 1 | -3 | 1 | 36
O=C1OCCN1C(=O)[C@H]1[C@H](c2ccc(Cl)cc2)C(c2ccc(F)cc2)=NN1c1ccc(Br)cc1 | 11 | 105* | 18 | 0 | 6 | 4 | 10
CSc1ccc(C2=C/C(=C3/SC(=S)NC3=O)c3ccccc3O2)cc1 | 12 | 59* | 38* | . | -8 | . | 58*
Cc1cc(=O)oc2cc(NC(=O)c3cccc(Br)c3)ccc12 | -16 | 69* | 10 | 13 | 2 | 4 | 52*
O=c1cc(N2CCN(c3cccc(Cl)c3)CC2)[nH]c(=O)n1C1CCCCC1 | 1 | 69* | 6 | 1 | -5 | 0 | 58*
Cc1ccc(C(=O)Nc2cccc(C(F)(F)F)c2)cc1NC(=O)c1nccn1C | 9 | 96*! | -7 | -9 | -5 | -2 | 9
COCCNc1nc(NCCNC(C)=O)c2sc(-c3ccccc3)cc2n1 | . | 10 | 1 | . | 4 | . | .
Cc1ccc(C(O)c2ncc(-c3cccc4ccccc34)[nH]2)c(C)c1 (stereo unspecified) | . | -12 | 6 | . | -4 | . | .
CNCCCN1c2ccccc2CCc2ccccc21 | 9 | 57* | 0 | -6 | 11 | -3 | 47*
Cc1ccc(Cn2cc(/C=N/NC(=O)Cc3nnc(NC(=O)c4ccc(C)cc4)s3)c3ccccc32)cc1 | -25 | 52* | 10 | -12 | 17 | -3 | 128*
COc1ccc(CNC(=O)OCCN2CCN(S(=O)(=O)c3ccc(C)cc3)CCC2=O)cc1 | -4 | 72* | -4 | -5 | 2 | 2 | 1
CC(C)c1ccc(NC(=O)Nc2nc(C(N)COCc3ccccc3)cs2)cc1 (stereo unspecified) | . | 83* | 20 | . | -12 | . | 102*
CCOc1ccc(CC2c3cc(OCC)c(OCC)cc3CCN2C(=O)c2cc(OC)c(OC)c(OC)c2)cc1OCC (stereo unspecified) | 4 | 62* | 1 | -3 | 29 | 3 | 36
CC(NC(=O)CN1C(=O)NC2(CCc3ccccc32)C1=O)c1ccc2c(c1)OCCO2 (stereo unspecified) | -2 | -4 | -2 | -7 | 6 | -2 | .
C/C(=N\Nc1ccc2nncn2n1)c1ccco1 | 3 | 9 | 0 | -6 | 8 | 0 | .
O=[N+]([O-])c1cccc(S(=O)(=O)/N=C(/Nc2ccccc2)c2ccccc2)c1 | 18 | 3 | -6 | -4 | -2 | -1 | .

Screening data (PubChem)
